Screen size: about 220,000 compounds; about 570 (0.26%) were called active. Cut-off read from the data, not from the text of the source: active = inhibition above about 29%; inactive = the rest. The sample as a whole holds a higher share of actives than the screen did.

Sphingosine 1-phosphate receptor 4 (Homo sapiens), sequence (O95977 whole entry, looked up): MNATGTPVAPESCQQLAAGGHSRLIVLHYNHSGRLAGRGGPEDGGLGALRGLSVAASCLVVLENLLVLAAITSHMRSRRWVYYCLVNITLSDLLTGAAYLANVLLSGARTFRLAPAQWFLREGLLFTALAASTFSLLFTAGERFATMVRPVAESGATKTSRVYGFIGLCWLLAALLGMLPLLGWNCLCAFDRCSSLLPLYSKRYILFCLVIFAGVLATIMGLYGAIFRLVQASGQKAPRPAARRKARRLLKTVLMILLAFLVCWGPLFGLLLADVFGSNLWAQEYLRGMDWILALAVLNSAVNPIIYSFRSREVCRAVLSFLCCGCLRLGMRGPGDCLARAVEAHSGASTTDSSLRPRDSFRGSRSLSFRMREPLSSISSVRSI

The assay has as its target Sphingosine 1-phosphate receptor 4 (Homo sapiens) (UniProt O95977). Put plainly: blockers of human S1P4 receptor – cell-based, primary screen (AID 1510).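 Note: 0% = wells stimulated with agonist and 100% = vehicle wells without agonist.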 The settings on record: S1P4-expressing cells, antagonist mode, reporter read-out; at 4.98 µM; active compounds read high.
Broadly, the inhibition is the drop in the measured response relative to a control, in per cent. `CN(C)CC1Oc2ccccc2OC1(O)c1ccccc1` (stereo not given): the inhibition is 66% (active).

For `COP(=O)(NS(=O)(=O)c1ccccc1)OC`, the inhibition was -0.89% (inactive).

On to `CN1CCN(Cc2ccc(OC(F)(F)F)cc2)CC1`, for which the inhibition is -5.02% (inactive).

As for `O=C(COC(=O)Cc1ccccc1)Nc1ccc(F)cc1`, the inhibition is -14% (inactive).

With `Cc1ccc(-c2nn(CCC#N)cc2C(=O)O)cc1C`, the inhibition was -15.8% (inactive).

The values are drawn from PubChem BioAssay AID1510 (The Scripps Research Institute Molecular Screening Center, 2009).
